According to the supplement of paper PMC10849652:
Targets with a hit are over-represented here; the source holds about 8,800 in all. About 0.5% of all pairs of compound and target were hits.

Legend:
Experiment in all cases: log2 fold change, soluble protein after heating vs DMSO (PISA); higher = thermal stabilisation; K562 lysate, 10 uM; active = over 0.2 and 3.5 SD of the protein, either way, in both replicates (recomputed)
[1] = compound: C=CC(=O)N1CCC[C@@H](n2nc(-c3ccc(Oc4ccccc4)cc3)c3c(N)ncnc32)C1 [ibrutinib]
Summary of the method: (§1)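 Quantification was by TMTpro 16plex LC-MS/MS with equalised channel sums, applied to the supernatant after 21,000xg for 90 min. Samples were crude K562 extract at 1 mg/mL protein in PBS pH 7.4 with 1 mM MgCl2, treated with 10 μM compound for 30 min, heated for 3 min across 48°C-58°C, pooled and brought to 0.5% NP-40 at 4°C. Values are log-two fold changes in thermal stability relative to solvent controls, from duplicates.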

[2] = compound: CC(=O)c1cnc2ccc(-c3cc(Cl)c(O)c(Cl)c3)nc2c1N[C@H]1CC[C@H](CN(C)C)CC1
Summary of the method: as §1

[3] = compound: CC(C)(C)Cn1c(N)nc2ccc(-c3[nH]c(C(C)(C)C)nc3-c3ccc(F)cc3)nc21 [ralimetinib]
Summary of the method: as §1

[4] = compound: CC(C)(O)CC(=O)NCCn1ccc2ncnc(Nc3ccc(Oc4cccc(C(F)(F)F)c4)c(Cl)c3)c21
Summary of the method: as §1

[5] = compound: CC(C)C1=C2N=C(C=C(N2N=C1)NCC3=CC=CC=C3)NCCCCCCN
Summary of the method: as §1

[6] = compound: CC1=C(C(CC(=O)N1)C2=CC=C(C=C2)C(F)(F)F)C(=O)NC3=C(C=C4C(=C3)C=NN4)F
Summary of the method: as §1

[7] = compound: CC1=C(C2=C(C=C1)C(=O)C3=CC=CC=C3N2CCCN)C
Summary of the method: as §1

[8] = compound: CC1=C(C=C(C=C1)NC(=O)C2=CC(=CC=C2)C(C)(C)C#N)NC3=CC4=C(C=C3)N=CN(C4=O)C
Summary of the method: as §1

[9] = compound: CC1=C(C=C(C=C1)NC(=O)C2=CC(=CC=C2)N(C)C)NC(=O)C3=CC=C(C=C3)O
Summary of the method: as §1

[10] = compound: CC1=CC=C(C=C1)SC2=C3C=C(SC3=CN=C2)C(=O)N
Summary of the method: as §1

Measured: log2 fold change

EXOC2 (UniProt Q96KP1)
inactive: [1] 0.014 | [2] 0.003 | [3] 0.049 | [4] -0.027 | [5] -0.022 | [6] 0.01 | [7] -0.019 | [8] 0.016 | [9] 0.032 | [10] 0.004

ENY2 (UniProt Q9NPA8)
Chain of UniProt Q9NPA8 (Q9NPA8 whole entry, looked up): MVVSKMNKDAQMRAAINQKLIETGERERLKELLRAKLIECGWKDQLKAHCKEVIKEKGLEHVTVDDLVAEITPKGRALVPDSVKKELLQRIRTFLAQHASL
inactive: [1] 0.161 | [2] 0.038 | [3] -0.021 | [4] 0.057 | [5] 0 | [6] -0.069 | [7] 0.066 | [8] 0.075 | [9] -0.052 | [10] 0.035

GFPT1 (UniProt Q06210)
inactive: [1] 0.014 | [2] -0.014 | [3] 0.002 | [4] -0.024 | [5] 0.022 | [6] -0.015 | [7] 0.012 | [8] 0.009 | [9] 0.014 | [10] 0.01

ECI2 (UniProt O75521)
Chain of UniProt O75521 (O75521 whole entry, looked up): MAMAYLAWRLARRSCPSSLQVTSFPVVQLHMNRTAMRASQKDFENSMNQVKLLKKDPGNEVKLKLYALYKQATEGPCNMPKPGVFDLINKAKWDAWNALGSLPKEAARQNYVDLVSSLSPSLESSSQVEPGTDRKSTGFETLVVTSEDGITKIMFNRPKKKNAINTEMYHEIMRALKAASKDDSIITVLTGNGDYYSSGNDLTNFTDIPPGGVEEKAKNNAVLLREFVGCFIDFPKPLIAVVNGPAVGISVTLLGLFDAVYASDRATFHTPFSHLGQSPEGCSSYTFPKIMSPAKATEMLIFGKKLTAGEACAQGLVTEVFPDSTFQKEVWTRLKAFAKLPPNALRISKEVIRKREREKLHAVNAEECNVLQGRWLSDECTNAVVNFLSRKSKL
inactive: [1] 0.01 | [2] -0.027 | [3] -0.033 | [4] -0.049 | [5] -0.015 | [6] -0.013 | [7] -0.008 | [8] 0.013 | [9] 0.007 | [10] 0

EIF2D (UniProt P41214)
inactive: [1] 0.011 | [2] -0.017 | [3] 0.018 | [4] 0.026 | [5] 0.03 | [6] -0.005 | [7] -0.03 | [8] -0.004 | [9] 0.016 | [10] 0.01

EMP3 (UniProt P54852)
Chain of UniProt P54852 (P54852 whole entry, looked up): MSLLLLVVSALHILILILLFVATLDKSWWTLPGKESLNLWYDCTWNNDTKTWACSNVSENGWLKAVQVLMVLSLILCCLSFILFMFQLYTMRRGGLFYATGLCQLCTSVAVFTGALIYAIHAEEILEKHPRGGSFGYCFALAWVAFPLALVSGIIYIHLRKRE
inactive: [1] 0.045 | [2] -0.012 | [3] 0.088 | [4] -0.081 | [5] 0 | [6] 0.013 | [7] -0.003 | [8] 0.041 | [9] -0.036 | [10] -0.01

FKBP1A (UniProt P62942)
Chain of UniProt P62942 (P62942 whole entry, looked up): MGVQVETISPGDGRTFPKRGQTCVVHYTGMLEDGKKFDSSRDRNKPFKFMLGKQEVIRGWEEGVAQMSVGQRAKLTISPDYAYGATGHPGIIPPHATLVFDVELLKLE
inactive: [1] 0.083 | [2] -0.103 | [3] 0.188 | [4] -0.054 | [5] 0.049 | [6] -0.022 | [7] -0.013 | [8] 0.084 | [9] 0.018 | [10] 0.187

EEF1AKMT4 (UniProt P0DPD7)
Chain of UniProt P0DPD7 (P0DPD7 whole entry, looked up): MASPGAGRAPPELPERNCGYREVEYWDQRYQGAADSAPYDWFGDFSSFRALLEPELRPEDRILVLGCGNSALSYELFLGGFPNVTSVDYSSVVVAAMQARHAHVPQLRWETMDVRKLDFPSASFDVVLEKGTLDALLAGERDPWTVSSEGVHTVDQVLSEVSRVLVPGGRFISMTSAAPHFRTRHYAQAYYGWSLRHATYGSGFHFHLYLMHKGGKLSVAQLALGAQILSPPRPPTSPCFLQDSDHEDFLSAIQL
inactive: [1] 0.023 | [2] -0.012 | [3] -0.003 | [4] -0.053 | [5] 0.003 | [6] -0.006 | [7] -0.055 | [8] -0.029 | [9] -0.029 | [10] 0.069

EAPP (UniProt Q56P03)
inactive: [1] -0.105 | [2] 0.025 | [3] -0.1 | [4] -0.059 | [5] -0.035 | [6] 0.037 | [7] -0.037 | [8] -0.015 | [9] 0.052 | [10] -0.042

FOXJ3 (UniProt Q9UPW0)
Chain of UniProt Q9UPW0 (Q9UPW0 whole entry, looked up): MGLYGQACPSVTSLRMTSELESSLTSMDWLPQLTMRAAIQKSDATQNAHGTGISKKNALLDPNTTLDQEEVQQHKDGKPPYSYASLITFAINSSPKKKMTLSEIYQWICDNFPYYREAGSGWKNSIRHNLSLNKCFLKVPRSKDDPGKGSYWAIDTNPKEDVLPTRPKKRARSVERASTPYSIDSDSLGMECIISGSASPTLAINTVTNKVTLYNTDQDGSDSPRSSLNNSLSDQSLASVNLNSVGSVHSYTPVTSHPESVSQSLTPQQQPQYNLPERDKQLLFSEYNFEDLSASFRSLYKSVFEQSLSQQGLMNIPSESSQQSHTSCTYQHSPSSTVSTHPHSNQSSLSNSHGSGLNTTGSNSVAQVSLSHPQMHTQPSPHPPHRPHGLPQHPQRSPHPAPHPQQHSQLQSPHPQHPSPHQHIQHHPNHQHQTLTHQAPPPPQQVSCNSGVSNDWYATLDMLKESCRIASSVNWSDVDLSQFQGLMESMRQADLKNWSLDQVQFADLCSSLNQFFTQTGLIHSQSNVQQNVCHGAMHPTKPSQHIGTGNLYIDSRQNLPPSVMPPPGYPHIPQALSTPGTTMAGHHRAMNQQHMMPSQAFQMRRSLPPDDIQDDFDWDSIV
inactive: [1] -0.003 | [2] 0.002 | [3] -0.021 | [4] -0.08 | [5] 0.047 | [6] -0.026 | [7] -0.022 | [8] 0.071 | [9] 0.025 | [10] 0.006

GEMIN5 (UniProt Q8TEQ6)
inactive: [1] 0.012 | [2] -0.01 | [3] 0.03 | [4] -0.001 | [5] 0.016 | [6] -0.02 | [7] -0.026 | [8] 0.005 | [9] 0.014 | [10] 0.007

FAM83A (UniProt Q86UY5)
Chain of UniProt Q86UY5 (Q86UY5 whole entry, looked up): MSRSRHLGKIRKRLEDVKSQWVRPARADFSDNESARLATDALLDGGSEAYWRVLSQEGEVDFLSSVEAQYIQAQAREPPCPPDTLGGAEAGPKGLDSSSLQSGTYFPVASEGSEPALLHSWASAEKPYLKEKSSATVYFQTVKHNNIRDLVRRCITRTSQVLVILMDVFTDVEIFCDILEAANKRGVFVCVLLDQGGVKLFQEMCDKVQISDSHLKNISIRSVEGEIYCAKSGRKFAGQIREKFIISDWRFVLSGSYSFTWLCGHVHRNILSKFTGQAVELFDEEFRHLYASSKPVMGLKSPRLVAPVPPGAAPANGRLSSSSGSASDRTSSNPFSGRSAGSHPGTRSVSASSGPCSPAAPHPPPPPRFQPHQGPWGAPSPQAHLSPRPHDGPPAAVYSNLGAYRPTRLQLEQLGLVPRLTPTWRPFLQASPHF
inactive: [1] 0.125 | [2] 0.006 | [3] 0.008 | [4] 0.053 | [5] -0.06 | [6] 0.018 | [7] 0.023 | [8] 0.035 | [9] -0.023 | [10] 0.026

EP400 isoform 5 (UniProt Q96L91)
inactive: [1] -0.061 | [2] -0.018 | [3] 0.02 | [4] -0.033 | [5] -0.027 | [6] 0.047 | [7] -0.014 | [8] 0.016 | [9] 0.035 | [10] 0.041

GAPDH (UniProt P04406)
inactive: [1] 0.037 | [2] 0.021 | [3] -0.006 | [4] 0.02 | [5] 0.008 | [6] -0.01 | [7] -0.008 | [8] -0.037 | [9] -0.014 | [10] 0.009

DTWD1 (UniProt Q8N5C7)
inactive: [1] 0.013 | [2] 0.032 | [3] 0.005 | [4] 0.005 | [5] 0.034 | [6] 0.058 | [7] -0.019 | [8] 0 | [9] -0.02 | [10] -0.027

ENO1, A0A2R8YEM5
inactive: [1] -0.013 | [2] 0.008 | [3] -0.012 | [4] -0.016 | [5] -0.024 | [6] -0.032 | [7] 0.001 | [8] 0.012 | [9] -0.044 | [10] 0.014

FBXO30 (UniProt Q8TB52)
Chain of UniProt Q8TB52 (Q8TB52 whole entry, looked up): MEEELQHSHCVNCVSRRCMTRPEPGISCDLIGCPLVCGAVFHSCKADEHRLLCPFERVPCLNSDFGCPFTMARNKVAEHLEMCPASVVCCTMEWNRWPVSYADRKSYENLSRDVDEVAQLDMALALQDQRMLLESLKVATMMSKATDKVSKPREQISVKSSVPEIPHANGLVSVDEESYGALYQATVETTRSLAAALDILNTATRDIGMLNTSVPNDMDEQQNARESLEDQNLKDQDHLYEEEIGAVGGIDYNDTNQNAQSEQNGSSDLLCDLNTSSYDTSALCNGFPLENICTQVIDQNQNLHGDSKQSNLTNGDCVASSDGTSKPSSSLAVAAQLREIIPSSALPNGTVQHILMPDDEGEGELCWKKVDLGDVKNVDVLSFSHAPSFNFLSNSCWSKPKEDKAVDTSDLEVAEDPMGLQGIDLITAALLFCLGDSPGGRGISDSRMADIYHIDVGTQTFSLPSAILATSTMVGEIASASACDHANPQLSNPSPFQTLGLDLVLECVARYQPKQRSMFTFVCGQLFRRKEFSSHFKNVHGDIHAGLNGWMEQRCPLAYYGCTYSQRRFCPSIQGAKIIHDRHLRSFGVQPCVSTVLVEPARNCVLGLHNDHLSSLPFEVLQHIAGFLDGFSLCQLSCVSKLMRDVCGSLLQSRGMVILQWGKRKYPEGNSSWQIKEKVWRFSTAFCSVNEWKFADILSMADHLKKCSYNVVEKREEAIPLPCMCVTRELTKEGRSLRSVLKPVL
inactive: [1] 0.022 | [2] -0.007 | [3] 0.057 | [4] 0.046 | [5] -0.009 | [6] -0.003 | [7] 0.013 | [8] 0.016 | [9] 0.006 | [10] 0.016

EPS8L2 (UniProt Q9H6S3)
Chain of UniProt Q9H6S3 (Q9H6S3 whole entry, looked up): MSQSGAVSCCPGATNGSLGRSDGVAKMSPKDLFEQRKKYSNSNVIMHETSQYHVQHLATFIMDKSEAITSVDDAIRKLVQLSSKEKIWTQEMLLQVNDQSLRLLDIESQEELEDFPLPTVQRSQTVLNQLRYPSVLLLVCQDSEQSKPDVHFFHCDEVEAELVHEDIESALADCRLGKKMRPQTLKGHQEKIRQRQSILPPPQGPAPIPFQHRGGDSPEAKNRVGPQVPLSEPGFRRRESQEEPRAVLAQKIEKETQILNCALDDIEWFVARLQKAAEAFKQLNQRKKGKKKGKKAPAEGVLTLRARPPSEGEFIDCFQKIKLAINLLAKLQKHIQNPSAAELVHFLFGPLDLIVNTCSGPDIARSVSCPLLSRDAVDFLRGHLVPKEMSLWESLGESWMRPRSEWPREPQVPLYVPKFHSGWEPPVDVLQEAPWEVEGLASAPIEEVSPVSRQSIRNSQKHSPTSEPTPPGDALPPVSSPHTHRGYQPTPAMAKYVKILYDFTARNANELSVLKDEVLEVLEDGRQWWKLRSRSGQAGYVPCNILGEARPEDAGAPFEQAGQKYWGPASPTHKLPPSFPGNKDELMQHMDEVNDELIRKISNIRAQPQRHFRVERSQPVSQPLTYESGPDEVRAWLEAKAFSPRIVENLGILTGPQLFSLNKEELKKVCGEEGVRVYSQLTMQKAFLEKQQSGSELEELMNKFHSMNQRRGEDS
inactive: [1] -0.041 | [2] -0.026 | [3] -0.028 | [4] -0.021 | [5] 0.002 | [6] 0.031 | [7] -0.002 | [8] -0.054 | [9] -0.084 | [10] 0.015

ENO1 isoform 2 (UniProt P06733)
inactive: [1] -0.043 | [2] 0.008 | [3] 0.02 | [4] -0.07 | [5] 0.028 | [6] -0.009 | [7] -0.013 | [8] 0.023 | [9] -0.002 | [10] -0.015

DSTN (UniProt P60981)
inactive: [1] -0.011 | [2] -0.013 | [3] -0.004 | [4] 0.038 | [5] -0.006 | [6] -0.001 | [7] 0.045 | [8] -0.005 | [9] -0.012 | [10] -0.003

EGLN1 (UniProt Q9GZT9)
inactive: [1] -0.041 | [2] 0.007 | [3] 0.01 | [4] 0.072 | [5] 0.029 | [6] 0.013 | [7] -0.029 | [8] 0.013 | [9] 0.029 | [10] 0.038

FUBP3 (UniProt Q96I24)
inactive: [1] 0.024 | [2] 0.002 | [3] 0.021 | [4] -0.051 | [5] 0.014 | [6] -0.018 | [7] 0.072 | [8] -0.149 | [9] -0.003 | [10] -0.018

FNTB (UniProt P49356)
Chain of UniProt P49356 (P49356 whole entry, looked up): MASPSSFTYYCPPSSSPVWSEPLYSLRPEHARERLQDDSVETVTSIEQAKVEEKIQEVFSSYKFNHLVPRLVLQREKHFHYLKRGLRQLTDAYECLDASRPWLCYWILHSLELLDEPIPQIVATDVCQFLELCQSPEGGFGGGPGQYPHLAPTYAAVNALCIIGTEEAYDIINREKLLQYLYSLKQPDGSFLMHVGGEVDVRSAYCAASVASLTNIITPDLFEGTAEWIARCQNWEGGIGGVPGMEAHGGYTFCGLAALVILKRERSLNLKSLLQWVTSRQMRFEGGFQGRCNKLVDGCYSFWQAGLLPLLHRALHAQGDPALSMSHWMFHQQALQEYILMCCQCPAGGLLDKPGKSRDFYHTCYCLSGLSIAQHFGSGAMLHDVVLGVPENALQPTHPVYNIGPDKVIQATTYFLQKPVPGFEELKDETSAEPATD
inactive: [1] -0.018 | [2] 0.005 | [3] 0.03 | [4] -0.013 | [5] -0.022 | [6] -0.036 | [7] -0.026 | [8] -0.011 | [9] 0.038 | [10] -0.013

EXOC3 (UniProt O60645)
inactive: [1] -0.029 | [2] -0.012 | [3] 0.025 | [4] 0.048 | [5] 0.025 | [6] 0 | [7] -0.042 | [8] 0.037 | [9] 0.067 | [10] 0.004

DUS2 (UniProt Q9NX74)
Chain of UniProt Q9NX74 (Q9NX74 whole entry, looked up): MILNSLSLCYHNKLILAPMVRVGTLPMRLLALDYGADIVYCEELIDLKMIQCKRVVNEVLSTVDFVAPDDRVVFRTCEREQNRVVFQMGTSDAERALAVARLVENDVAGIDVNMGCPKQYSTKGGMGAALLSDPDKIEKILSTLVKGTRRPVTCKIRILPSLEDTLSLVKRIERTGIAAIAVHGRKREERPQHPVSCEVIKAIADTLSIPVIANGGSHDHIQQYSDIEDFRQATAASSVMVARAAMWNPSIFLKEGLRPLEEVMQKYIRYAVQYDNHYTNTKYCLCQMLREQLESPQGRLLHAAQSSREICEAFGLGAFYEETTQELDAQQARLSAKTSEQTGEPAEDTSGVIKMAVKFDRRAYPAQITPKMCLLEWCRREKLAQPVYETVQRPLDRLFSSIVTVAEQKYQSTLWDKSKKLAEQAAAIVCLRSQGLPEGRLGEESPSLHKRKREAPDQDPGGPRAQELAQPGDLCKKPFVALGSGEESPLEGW
inactive: [1] 0.071 | [2] -0.036 | [3] 0.026 | [4] 0.097 | [5] -0.003 | [6] -0.056 | [7] -0.029 | [8] -0.004 | [9] 0.091 | [10] 0.01

GALNT2 (UniProt Q10471)
inactive: [1] -0.004 | [2] 0 | [3] 0.006 | [4] 0.022 | [5] -0.005 | [6] 0.015 | [7] 0.031 | [8] -0.041 | [9] -0.012 | [10] -0.016

FMNL1 isoform 3 (UniProt O95466)
inactive: [1] 0.043 | [2] -0.002 | [3] 0.038 | [4] -0.02 | [5] 0.023 | [6] 0.099 | [7] 0.03 | [8] 0.073 | [9] 0.015 | [10] 0.001

GCDH (UniProt Q92947)
inactive: [1] -0.046 | [2] 0.028 | [3] -0.04 | [4] 0.014 | [5] -0.051 | [6] 0.069 | [7] -0.019 | [8] 0.086 | [9] -0.017 | [10] -0.03

FYCO1 isoform 4 (UniProt Q9BQS8)
inactive: [1] -0.012 | [2] -0.015 | [3] 0.021 | [4] -0.026 | [5] 0 | [6] 0.029 | [7] -0.019 | [8] -0.003 | [9] -0.028 | [10] 0

FECH isoform 2 (UniProt P22830)
Chain of UniProt P22830 (P22830 whole entry, looked up): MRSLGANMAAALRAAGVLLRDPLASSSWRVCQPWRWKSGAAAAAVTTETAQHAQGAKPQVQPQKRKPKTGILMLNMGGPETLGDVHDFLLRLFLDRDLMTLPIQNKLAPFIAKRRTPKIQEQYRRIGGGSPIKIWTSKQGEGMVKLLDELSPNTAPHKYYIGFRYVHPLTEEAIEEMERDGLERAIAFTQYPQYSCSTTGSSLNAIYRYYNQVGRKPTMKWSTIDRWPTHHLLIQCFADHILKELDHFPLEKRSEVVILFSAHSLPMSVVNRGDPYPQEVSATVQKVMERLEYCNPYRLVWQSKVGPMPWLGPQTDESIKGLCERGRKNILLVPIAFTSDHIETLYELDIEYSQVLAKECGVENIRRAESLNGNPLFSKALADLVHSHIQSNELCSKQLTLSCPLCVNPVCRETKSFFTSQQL
active: [10] -1.11
inactive: [1] 0.091 | [2] 0.104 | [3] -0.034 | [4] 0.504 | [5] 0.327 | [6] -0.263 | [7] 0.287 | [8] 0.748 | [9] 0.028
